# Source: PubChem BioAssay
# PfHsp90 yeast 2 = reduces growth (ATP signal) of yeast expressing P. falciparum Hsp90 | S. cerevisiae expressing PfHsp90, BacTiter-Glo ATP, 48 h; yeast lacking PDR1 and PDR3 efflux regulators | inhibition, % at 9.4 µM | actives 0.32% (n = 310,000) | AID 504621;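 active = every replicate shows inhibition above about 80%, whatever the replicate mean, limit read from the data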
# tim23-1 inh = tim23-1 yeast growth inhibition; S. cerevisiae tim23-1 growth, BacTiter-Glo luminescence, 24 h; inhibition, % at 20 µM; actives 1.3% (n = 330,000); AID 463212;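 active = growth inhibition of the mutant yeast at or above 50%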;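 also: temperature-sensitive mutant grown at 25 °C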
# NALP3 yeast inh = NALP3 inhibition in yeast; Yeast reconstituted NLRP3/ASC/caspase-1, beta-gal luminescence, 24 h; inhibition, % at 10 µM; actives 0.39% (n = 330,000);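 active = inhibition of 50% or more; inactive = inhibition below 50%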
# TIM10 inh = inhibits growth of TIM10 yeast strain. inhibition, % at 10 µM. S. cerevisiae TIM10 strain growth, BacTiter-Glo luminescence, 24 h. actives 1.4% (n = 330,000);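 active = inhibition of 40% or more at the single tested concentration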;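 also: wild-type TIM10 isogenic control strain grown at permissive 25 °C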
# tim10-1 inh = growth inhibitors of tim10-1 mutant yeast; S. cerevisiae tim10-1 ts strain growth, BacTiter-Glo, 24 h; inhibition, % at 20 µM; actives 2.2% (n = 330,000); AID 463190;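 active = inhibition of at least 40%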;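 also: mutant grown at 25 °C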
# NALP3 yeast conf = confirmation of NALP3 inhibitors in yeast; shares compounds with NALP3 yeast inh; yeast expressing human NALP3, luminescence; inhibition, % at 10 µM; actives 81% (n = 1,300); in the data active = inhibition above about 48%
# Casp1-ASC yeast = counter-screen for NALP3 inhibitors: yeast caspase-1-ASC; shares compounds with NALP3 yeast inh; yeast expressing Caspase-1-ASC, luminescence counter screen; inhibition, % at 10 µM; actives 66% (n = 1,000); AID 488784
# NALP3 retest = retest-confirmed inhibitor of NALP3 in yeast | yeast expressing human NALP3, luminescence read-out | inhibition, % at 10 µM | shares compounds with NALP3 yeast inh | actives 53% (n = 1,000)
# tim10-1 confirm = tim10-1 yeast growth inhibition, confirmed | actives 56% (n = 7,400) | inhibition, % at 20 µM | shares compounds with tim10-1 inh | S. cerevisiae tim10-1 ts strain growth, BacTiter-Glo, 24 h;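 active = inhibition of yeast growth at or above a set limit in either of two repeat tests at 20 µM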;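 also: tim10-1 mutant grown at permissive 25 °C to find synthetic lethal compounds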
# tim10 confirm = confirmation of TIM10 yeast growth inhibitors. inhibition, % at 10 µM. S. cerevisiae tim10 strain growth, BacTiter-Glo luminescence, 24 h. shares compounds with TIM10 inh. AID 463215. actives 63% (n = 4,600);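 active = inhibition of yeast growth at or above a set limit in either of two replicates at 10 µM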; also: this counterscreen used the strain with wild-type TIM10
# A number is an active result; - = inactive; . = no result given. Shown are actives, neighbours in structure and some others; about 3.7% of the full set was active somewhere. Rule as the data show it, unless noted: active = inhibition above about 50%; inactive = the rest.
SMILES,PfHsp90 yeast 2,tim23-1 inh,NALP3 yeast inh,TIM10 inh,tim10-1 inh,NALP3 yeast conf,Casp1-ASC yeast,NALP3 retest,tim10-1 confirm,tim10 confirm
CCn1c2ccccc2c2cc(/C=N/n3cn[nH]c3=S)ccc21,-,-,67.9,48.4,51.1,74.4,82.2,62.9,35.0,49.0
COc1ccc(C(C#N)c2nc3ccccc3nc2Cl)cc1 (stereo not given),-,-,-,-,-,.,.,.,.,.
CN1/C(=C/C(=O)c2cccs2)Sc2ccccc21,.,-,78.2,73.0,-,81.5,96.7,93.5,.,60.7
O=C(CCS(=O)(=O)c1ccccc1)N(CCCN1CCOCC1)c1nc2c(F)cccc2s1,-,-,56.6,66.1,-,71.6,-,52.6,.,69.8
COc1ccc(-c2ccc(SCC(=O)NCc3ccco3)nn2)cc1,-,-,-,-,-,-,.,.,.,.
COc1cc(C(=O)OCC(=O)Nc2cc(C)on2)c([N+](=O)[O-])cc1OC,-,-,-,-,-,.,.,.,.,.
Cc1ccc(C(=O)Cn2cnc3ccccc3c2=O)cc1C,-,-,63.2,53.0,-,78.2,55.2,54.4,.,34.2
COc1ccc(C(=O)NNC(=S)NC(=O)c2ccc(Cl)cc2)cc1,-,-,54.4,42.1,-,57.8,59.8,58.0,.,-
O=S(=O)(Nc1ccc(N=Nc2ccccc2)cc1)c1ccccc1,-,-,58.8,41.8,54.6,-,.,.,51.2,-
Cc1ncc(CN2CCC(N3CCC(C(=O)N4CCCC4)CC3)CC2)s1,-,-,-,-,-,.,.,.,.,.
O=C(/C=C/c1ccccc1)c1ccccc1,-,-,-,-,-,.,.,.,.,.
CCOC(=O)c1sc(C(=O)OCC)c(OCCO)c1OCCO,-,-,-,-,-,.,.,.,.,.
COCCCNCCCOc1ccc(Cl)cc1C(C)(C)C,-,-,-,-,-,.,.,.,.,.
COc1ccc(NS(=O)(=O)c2cc(C(=O)N3CCCCCC3)ccc2C)cc1,-,-,-,-,-,.,.,.,.,.
O=C(Nc1ccc2oc(-c3ccncc3)nc2c1)c1cccs1,-,-,58.6,52.7,-,84.0,66.3,65.6,.,51.3
C/C(CCC12CC3CC(CC(C3)C1)C2)=N\NC(N)=S,-,-,58.0,-,57.8,50.2,69.9,-,-,.
CCn1ccc(C(=O)Nc2cccc(Cl)c2)n1,-,-,-,-,-,.,.,.,.,.
NS(=O)(=O)c1ccc(NC(=O)Cc2cccs2)cc1,-,-,-,-,-,.,.,.,.,.
O=C(N/N=C/c1cccs1)c1ccc2ccccc2c1,-,-,66.3,46.5,-,81.3,67.5,66.3,.,-
COC(=O)C(=Cc1ccccc1[N+](=O)[O-])C(=O)OC,-,-,51.3,-,43.5,62.9,-,-,-,.
O=C(C1CCN(S(=O)(=O)c2cccc3nsnc23)CC1)N1CCn2c1nc1ccccc12,-,-,73.9,-,41.8,75.0,66.3,75.0,-,.
CN(C)/N=C/c1ccc(Sc2ccc([N+](=O)[O-])cc2[N+](=O)[O-])o1,-,-,53.9,40.3,42.9,-,.,.,43.6,46.8
CCC(C)C(=O)Nc1ccc(OC)cc1OC (stereo not given),-,-,-,-,-,.,.,.,.,.
O=c1c2sc(-c3ccccc3)cc2nc2n1CCC2,-,-,55.3,77.8,64.0,-,-,-,65.0,73.3
CCc1c(C)sc(NC(=O)c2cc(C)on2)c1C#N,-,-,-,-,-,.,.,.,.,.
SMILES,PfHsp90 yeast 2,tim23-1 inh,NALP3 yeast inh,TIM10 inh,tim10-1 inh,NALP3 yeast conf,Casp1-ASC yeast,NALP3 retest,tim10-1 confirm,tim10 confirm
NNC(=O)c1ccc2nc(-c3ccc(Br)cc3)cn2c1,-,-,52.7,40.2,-,70.2,.,.,.,-
COc1ccc2cc3cc(C(=O)NCCN4CCN(c5ccccc5F)CC4)oc3nc2c1,-,-,53.1,79.0,70.9,-,.,.,63.0,-
COc1ccccc1NC(=O)c1ccc2nc(C)c(C)nc2c1,-,-,-,-,-,.,.,.,.,.
COc1cccc(-c2nnc3sc(-c4ccco4)nn23)c1,.,-,-,-,-,.,.,.,.,.
Cc1nc2ccc(NC(=O)c3cccs3)cc2s1,-,-,64.6,46.0,-,77.4,62.0,71.2,.,-
CCOc1ccc2[nH]cc(C(=O)N3CCN(C4CCCCC4)CC3)c(=O)c2c1,-,-,-,-,-,.,.,.,.,.
O=C(Nc1ccc(F)c([N+](=O)[O-])c1)C(=O)c1c(O)[nH]c2ccccc12,-,-,-,-,-,.,.,.,.,.
O=C(NCc1ccco1)C1(c2ccc(Br)cc2)CCCC1,-,-,-,-,-,.,.,.,.,.
N#C/C(=C\c1c(N2CCC(C(N)=O)CC2)nc2ccccn2c1=O)C(=O)NC1CCCCC1,-,-,-,-,-,.,.,.,.,.
CC(C)CCOc1cccc(OCC(=O)Nc2ccncc2)c1,102.9,-,65.9,56.0,-,77.6,86.5,59.5,.,49.5
O=C(NC(=S)Nc1cccc([N+](=O)[O-])c1)C1CCCC1,-,-,53.7,46.9,54.1,72.8,60.2,57.9,44.8,51.5
CNC[C@H]1Oc2ccc(NC(=O)C3CCCCC3)cc2CC(=O)N([C@H](C)CO)C[C@@H]1C,-,-,-,-,-,.,.,.,.,.
C=C1/C(=C\C=C2/CCC[C@]3(C)[C@@H]([C@H](C)CCCC(C)(C)O)CC[C@@H]23)C[C@@H](O)C[C@@H]1O,.,-,56.8,-,47.8,57.8,54.9,-,-,.
CCOC(=O)C1CCN(C(=O)c2cccc(N3C(=O)NC4CC3(C)Oc3ccc(C)cc34)c2)CC1 (stereo not given),-,-,-,-,-,.,.,.,.,.
Clc1ccc2c(N/N=C/c3ccc(Br)cc3)ccnc2c1,-,.,.,.,.,.,.,.,.,.
N#C/C(=N/Nc1ccc(OC(F)(F)F)cc1)C(N)=S,-,-,85.8,-,47.5,96.8,.,.,56.5,.
Cc1ccc(C(=O)NCC(=O)OC(C)C(=O)Nc2ccccc2[N+](=O)[O-])s1 (stereo not given),-,-,-,-,-,.,.,.,.,.
O=C(COc1ccc(Cl)cc1)Nc1ccccc1C(=O)NCc1cccnc1,-,-,-,-,-,.,.,.,.,.
